Screening results: PubChem BioAssay, National Center for Advancing Translational Sciences (NCATS)
JMJD2A Tudor inh = inhibitors of human JMJD2A Tudor domain | AID 504339 | AlphaScreen JMJD2A-Tudor / H3K4me3 peptide binding | Potency, µM (highest dose often 114 µM), without a hit: at the highest dose activity change, negative = inhibition, actives largely listed as inhibitors | O75164 | 390,000 compounds, 4.4% hits; note: potency is the fitted concentration of half-maximal effect; % is set by controls: 0 for no effect and ±100 for the full control effect; nearly all actives have a fitted effect of over 50% in size
CtBP-E1A inh = inhibitors of CtBP/E1A interaction; AlphaScreen GST-E1A/His-CtBP binding, 1536-well; hits give low values; activity change, % (test concentration not listed); 340,000 compounds, 0.49% hits; AID 651724; in the data active = activity change below about -65%; inconclusive = mostly about -30% to -63%; note: % is set by controls: 0 for no effect and ±100 for the full control effect
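AlphaScreen with 125 nM GST-E1A and 125 nM His-CtBP (5X stocks) in Tris pH 8.0, 300 mM NaCl, BSA, Tween 20, TCEP. Compounds preincubated 2 h at 37 deg C, then glutathione donor/nickel acceptor beads added for 1 h at 37 deg C in dark.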
Six1-Eya2 blk = Six1/Eya2 interaction inhibition; activity change, % (no concentration beside the values); AID 651725; 360,000 compounds, 0.56% hits; AlphaScreen GST-Six1/His-Eya2 binding, biochemical; hits give low values; in the data active = activity change below about -65%; inconclusive = mostly about -30% to -63%; note: % is set by controls: 0 for no effect and ±100 for the full control effect
Target sequence (O00167 whole entry, looked up): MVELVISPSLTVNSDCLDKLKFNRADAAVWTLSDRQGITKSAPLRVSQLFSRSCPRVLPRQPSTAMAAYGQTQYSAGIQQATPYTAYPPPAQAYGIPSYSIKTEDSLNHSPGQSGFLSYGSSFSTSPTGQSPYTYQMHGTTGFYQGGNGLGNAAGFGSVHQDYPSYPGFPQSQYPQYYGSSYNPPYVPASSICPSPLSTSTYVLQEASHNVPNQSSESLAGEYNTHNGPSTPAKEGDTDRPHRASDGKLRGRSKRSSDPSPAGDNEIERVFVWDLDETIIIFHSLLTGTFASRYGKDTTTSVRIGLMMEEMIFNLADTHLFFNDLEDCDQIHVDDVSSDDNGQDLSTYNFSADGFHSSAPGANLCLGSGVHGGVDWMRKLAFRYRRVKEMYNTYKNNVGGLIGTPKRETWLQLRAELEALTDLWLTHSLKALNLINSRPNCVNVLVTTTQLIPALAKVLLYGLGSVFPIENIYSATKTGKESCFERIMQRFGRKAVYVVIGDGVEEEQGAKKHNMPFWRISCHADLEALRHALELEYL
Target sequence (Q15475 whole entry, looked up): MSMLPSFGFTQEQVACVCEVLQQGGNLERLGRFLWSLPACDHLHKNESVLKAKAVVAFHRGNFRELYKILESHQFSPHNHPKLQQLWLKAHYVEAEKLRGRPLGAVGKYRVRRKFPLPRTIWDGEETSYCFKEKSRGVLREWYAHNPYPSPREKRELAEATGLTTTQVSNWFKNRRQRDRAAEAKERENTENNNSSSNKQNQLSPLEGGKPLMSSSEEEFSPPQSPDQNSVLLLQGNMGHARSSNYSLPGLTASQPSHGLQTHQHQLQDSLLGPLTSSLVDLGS
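Compounds are tested against tagged Six1 and Eya2 proteins bridged by glutathione donor and nickel acceptor beads; after a one-hour incubation at 37 °C without light, AlphaScreen emission is recorded.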
HP1b binding inh = blocks HP1-beta chromodomain binding to methylated histone tails | P83916 | AlphaScreen HP1-beta / biotin-H3K9me3 peptide binding | Potency, µM (top dose mostly 114 µM), for the others: at the top dose activity change, negative = inhibition, actives largely listed as inhibitors | 390,000 compounds, 0.56% hits | AID 540317; note: potency is the fitted concentration of half-maximal effect; nearly all actives have a fitted effect of over 70% in size
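AlphaScreen: HP1-beta (50 nM) preformed 30 min with biotin-H3(1-18)K9me3 peptide (50 nM) in PBS pH 7.4, 0.01% Tween-20. Compound added for 30 min at RT, then streptavidin donor/nickel chelate acceptor beads (10 ug/mL) for 30 min.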
BAZ2B block = BAZ2B (human) inhibition; AlphaScreen BAZ2B-H3K14Ac peptide displacement; Potency, µM (series often up to 114 µM), without a hit: at the top dose activity change, negative = inhibition, actives largely listed as inhibitors; 360,000 compounds, 4.4% hits; note: potency is the fitted concentration of half-maximal effect; % is set by controls: 0 for no effect and ±100 for the full control effect; nearly all actives have a fitted effect of over 60% in size
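Multi-concentration screen (max 110 uM) measuring displacement of acetylated histone H3 peptide from BAZ2B by AlphaScreen, using 50 nM protein, 50 nM peptide and 10 ug/mL streptavidin donor plus Ni-chelate acceptor beads.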
G9a inh = inhibitors of human histone lysine methyltransferase G9a; Q96KQ7; G9a H3K9 monomethylation, AlphaScreen, 2 h; Potency, µM (doses to about 102 µM), inactives show at the highest dose activity, negative = inhibition, usual class: inhibitors; 350,000 compounds, 8.8% hits; AID 504332; note: potency is the fitted concentration of half-maximal effect; % is set by controls: 0 for no effect and ±100 for the full control effect; nearly all actives have a fitted effect of over 75% in size
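G9a (20 nM) was preincubated 15 min with compound, then reacted 2 h at room temperature with 500 nM biotin-H3K9 peptide and 20 µM SAM. Monomethyl-H3K9 detected by AlphaScreen using anti-H3K9me1 antibody.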
Starred values were filed as active, the others as inactive; ? = inconclusive; nt = no result given; ! = a repeat was not active; [ ] = dose if it differs, or a comment. An excerpt weighted towards active compounds, which were near 10% of everything screened. Unless noted, calls come from the whole dose curve; as a rule, active = well fitted inhibition curve with a large enough effect; inconclusive = small, poorly fitted or top-dose-only effect; inactive = no such curve, though single readings can be large or run the other way.

SMILES	JMJD2A Tudor inh	CtBP-E1A inh	Six1-Eya2 blk	HP1b binding inh	BAZ2B block	G9a inh
Cc1ccc(OCc2nc(-c3ccc(C(=O)NCCc4ccc(Cl)cc4)cc3)oc2C)cc1	5%	nt	nt	23%	-4%	3%[59 µM]
CCc1cccc(NC(=O)Cn2c(=O)n(CCc3ccc(OC)c(OC)c3)c(=O)c3ccccc32)c1	-7%	nt	nt	17%	-13%	-27%[59 µM]
CCOc1ccc(S(=O)(=O)N2CCOCC2)cc1NC(=O)c1ccc(N2CCCC2=O)cc1	-8%	8	-3	18%	-4%	32µM*
CCOc1ccc(-c2nnc(SCC(=O)NC(C)(C)C)nc2-c2ccc(OCC)c(OC)c2)cc1OC	?	-6	-7	14%	-15%	50µM*
Cc1cccc(NC(=O)c2sc3cccc(Cl)c3c2Cl)c1	38%	nt	nt	61%	21%	55%[59 µM]
COc1cc2c(cc1OC)CN(Cc1cc(OC)c3c(c1)OCO3)CC2	8.9µM*	7	-7	-9%	50µM*	?
CCOc1ccccc1N1CCN(Cc2ccco2)CC1	3.5µM*	-11	-14	?	50µM*	-6%[12.7 µM]
CCCCC(CC(O)COCCC)c1n[nH]c(=S)n1-c1ccccc1 (stereo not drawn)	16µM*	4	0	40%	-1%	15%[0.501 µM]
O=C(NCC(c1ccco1)N1CCc2ccccc2C1)c1ccccc1 (stereo not drawn)	-17%	0	-7	26%	0%	7%
O=C(NCc1n[nH]c(=S)n1-c1cccc(Cl)c1)c1ccc(S(=O)(=O)N2CCCC2)cc1	89µM*	8	1	19%	?	?
CCC(=O)Nc1c2c(nn1-c1ccc(C)cc1C)CSC2	-13%	-7	-1	23%	-3%	50µM*
C#CCOCCOCCOCCNc1nc(N2CCOCC2)nc(N2CCN(C(=O)[C@H](Cc3cc4ccccc4[nH]3)n3cc([C@@H](N)C(C)CC)nn3)CC2)n1 (stereo partly drawn)	?	-2	-5	21%	?	?
O=c1ccc(-c2ccc(S(=O)(=O)NCC3CCN(Cc4ccccc4F)CC3)s2)n[nH]1	?	-88*	-84*	-7%	-31%	16%
O=C(CSc1nc2ccccc2nc1Cc1ccccc1)N1CCc2ccccc21	-11%	nt	nt	21%[57 µM]	7%	8%[59 µM]
Cc1ccc(C(=O)NNC(=O)CSc2nnc3c(n2)[nH]c2ccc(F)cc23)cc1	20µM*	?	?	-41%	?	nt
CCC(=O)Nc1ccccc1-c1nc2ccccc2n(C(CC)C(=O)Nc2cccc(C(C)=O)c2)c1=O (stereo not drawn)	-1%	nt	nt	56%	?	?
CCOc1ccccc1N(CC(=O)Nc1ccc(OC)c(Cl)c1)S(=O)(=O)c1ccccc1	-13%	nt	nt	18%	0%	-15%[59 µM]
O=C(O)c1occc1CSc1ccccc1	-20%	8	6	-26%	0%	?
COCC(=O)/C=C1\Sc2ccccc2N1C	-16%	6	-3	31%	9%	-21%[59 µM]
COc1ccc(C2=NS(=O)(=O)N(C)C(C(=O)N(C)Cc3ccccc3)=C2)cc1OC	5µM*!	2	5	38%	-2%	14µM*!
CCC(=S)/C=C1\Sc2ccccc2N1CCCS(=O)(=O)O	28µM*	-3	0	?	?	nt
C/C(=N/Nc1ccc([N+](=O)[O-])cc1)c1ccc(C)cc1C	-24%	10	1	13%	-22%	-35%
COc1ccc(NC(=O)CSc2nnc(C3CC3)n2N)cc1	-13%	-1	0	32%	1%	42%[12.7 µM]
CC(O)CCC(=O)NCCNC(=O)CCC(C)O (stereo not drawn)	28µM*	3	0	-12%	8%	12%[59 µM]
Cc1ccc(C(=O)Nc2ccc(N3CCN(C(=O)c4ccco4)CC3)cc2)cc1	79µM*	3	-1	-7%	-28%	2%
SMILES	JMJD2A Tudor inh	CtBP-E1A inh	Six1-Eya2 blk	HP1b binding inh	BAZ2B block	G9a inh
O=S1(=O)c2ccccc2N=NN1Cc1ccc(Cl)cc1	79µM*	2	0	-18%	?	0.63µM*
C=CCn1c(SCCOc2ccccc2)nnc1C(C)NC(=O)c1ccccc1 (stereo not drawn)	-12%	5	-4	39%	8%	17%
COc1ccc(N2CCN(CCCn3c(=S)[nH]c4ccccc4c3=O)CC2)cc1	?	nt	19	27%	28µM*	7%
COC(=O)c1ccc2nc(NC(=O)CSCC(=O)OCC(=O)c3ccccc3)sc2c1	?	-7	1	30%	-8%	7.9µM*
Cc1ccc(-c2cnc(-c3ccncc3)o2)cc1	-9%[57.1 µM]	-14	5	38%	1%	?
CC1(C)NC(=O)N(CC(=O)OCC(=O)NC(=O)c2ccccc2)C1=O	-8%	8	5	18%	10%	40µM*
Cc1ccc(SC2=C(N(C)C)C(=O)c3ccccc3C2=O)cc1	5.6µM*	-86*	-84*	?	nt	nt
Cc1ccc(NC(=O)CSc2nc3ccc(Br)cc3[nH]2)c(C)c1	-15%	nt	nt	30%	2%	8.9µM*
O=C(O)c1ccc(CNC(=O)c2ccc(S(=O)(=O)N3CCCCC3)cc2)cc1	-10%	3	-1	33%	0%	23%[12.7 µM]
CCOC(=O)C1=C(C)N=c2s/c(=C\c3cccc(OCC(=O)O)c3)c(=O)n2C1c1ccccc1OC (stereo not drawn)	?	0	9	-14%	50µM*	40µM*
Cc1ccc(-n2c(=O)c3c(c4cc(C)ccc4n3C)n(CC(=O)c3ccc(Cl)cc3)c2=O)cc1	-4%	nt	nt	30%	-6%	1%[59 µM]
Cn1ncc2c(N3CCN(c4ccccc4Cl)CC3)ncnc21	-13%	nt	nt	19%	-9%	-1%[59 µM]
CCCNC(=O)CN1CCN(c2cc3ccccc3c(Cl)n2)CC1	-16%	10	8	48%	-2%	?
CN1CCN(C(c2cccc(Cl)c2)c2ccccc2Cl)CC1 (stereo not drawn)	?	-1	-10	-20%	?	?
COc1ccc(N2CCN(C(=O)CCn3cnc4onc(-c5ccc(F)cc5)c4c3=O)CC2)cc1	?	nt	nt	-10%	?	14µM*
